Our source for the growth values is PubChem BioAssay (NCI).

What all share (assay): NCI-60 one-dose screen, 48 h (100 = growth as untreated, 0 = no growth, -100 = all killed)
Conditions in all cases: 10 µM unless noted

Assay [1] has as its system HCT-15 colon.
Assay [2] relates to HT29 colon.
In assay [3] the test system is SNB-75 CNS.
Assay [4] has as its system SNB-19 CNS.
In assay [5] the test system is U251 CNS.
Assay [6] concerns PC-3 prostate.
Assay [7] relates to SK-MEL-5 melanoma.
Assay [8] concerns UACC-62 melanoma.
In assay [9] the test system is LOX IMVI melanoma.
In assay [10] the test system is SK-MEL-28 melanoma.
Assay [11] has as its system SK-MEL-2 melanoma.
For assay [12], the system named is EKVX NSCLC.
Assay [13] concerns SN12C renal.
Assay [14] has as its system UO-31 renal.
Assay [15] has as its system TK-10 renal.
In assay [16] the test system is ACHN renal.
Assay [17] deals with CAKI-1 renal.
The test system of assay [18] is CCRF-CEM leukemia.
The subject of assay [19] is MOLT-4 leukemia.
Assay [20] concerns A498 renal.

Molecules are shown by their SMILES. About 83,000 compounds went through this panel and 20% of them were active in at least one assay; those are over-represented in the sample as a whole.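 Each cell line was grown in a 96-well plate and treated with one concentration of compound for 48 hours. Values below 10 were considered active.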 A number with no mark means an inactive call. Calls of active or inactive are those of the source.

Take `COc1cc(-c2cc(-c3cccs3)c(C#N)c(N3CCOCC3)n2)cc(OC)c1OC`: the growth was 25.2% in assay [1]; 22.2% in assay [2]; 69.2% in assay [3]; 95.2% in assay [4]; 52.9% in assay [5]; 67% in assay [6]. Also, the growth in assay [7] was 45.7%; in assay [8], 63.6%; in assay [9], 81.5%; in assay [10] it was 91.4%; in [11], 95.6%; in assay [12], 88.1%. The growth in assay [13] is 77.9%; in [14] it was 58.9%; in assay [15] it was 92.5%; in assay [16], 71.2%; in assay [17], 66.5%; in [18], 38.8%. Besides, the growth in assay [19] is 28.3%.
In the case of `C1=C(N2CCCC2)CCC1`, the growth in assay [1] is 104%; in assay [2], 103%; in assay [3] it was 93.2%; in assay [4], 111%; in [5], 99.4%; in assay [6] it was 77.8%. Further, the growth is 95.5% in assay [7]; 103% in assay [8]; 97.4% in assay [9]; 110% in [10]; 112% in assay [11]; 95.2% in [12]. Further, the growth in [13] is 98.1%; in assay [14], 73.5%; in [15] it was 121%; in assay [16] it was 111%; in assay [17], 79.1%; in assay [18], 106%. For the same molecule, in [19], the growth is 96.6%.
`O=C(Nn1c2c(sc1=Nc1ccccc1)C(=O)c1ccccc1C2=O)c1cc2ccc1CCc1ccc(cc1)CC2`: the growth in [1] was 51.3%; in assay [2] it was 91.8%; in assay [3], 36.3%; in [4], 60.7%; in assay [5] it was 82.6%; in [6], 66.3%. Moreover, the growth in [7] was 39.7%; in assay [8] it was 70.8%; in assay [9], 62.2%; in assay [10], 92.4%; in [11] it was 75.2%; in assay [12], 70.4%. For the same molecule, the growth in assay [13] is 70.2%; in assay [14], 33.6%; in assay [15], 108%; in assay [16], 42.7%; in [17] it was 32.1%; in assay [20], 93.7%. Besides, the growth in [18] was 79.8%; in assay [19], 83.3%.
As for `O=[N+]([O-])c1ccc(S(=O)(=O)N2CCN(C3=NS(=O)(=O)c4ccccc4N3c3ccccc3)CC2)cc1`, the growth is 109% in assay [1]; 110% in assay [2]; 90.2% in assay [3]; 101% in assay [4]; 101% in assay [5]; 87.4% in assay [6]. Also, the growth in [7] was 90.7%; in assay [8] it was 98.2%; in assay [9], 97.2%; in assay [10], 135%; in assay [11], 61.6%; in [12], 102%. For the same molecule, the growth in assay [13] is 114%; in [14] it was 76.8%; in assay [15] it was 118%; in assay [16], 99.3%; in [17], 84.6%; in assay [20], 105%. Besides, the figures for the growth in assay [18] and in assay [19] were 125% and 94.9%, respectively.
Take `N#CCSc1nnc2n(Cc3ccccc3)c(=O)c3c4c(sc3n12)CCCC4`: the growth is 96.2% in assay [1]; 111% in assay [2]; 91.1% in assay [3]; 104% in assay [4]; 101% in [5]; 95.2% in assay [6]. Besides, the growth in assay [7] was 95.3%; in [8] it was 95.6%; in [9], 98.1%; in [10], 116%; in [11] it was 96%; in [12], 94.1%. For the same molecule, the growth is 96.8% in [13]; 76.2% in assay [14]; 103% in [15]; 106% in assay [16]; 86.2% in assay [17]; 93.4% in [20]. Further, the growth in assay [18] was 86.5%; in assay [19] it was 90.7%.
For the molecule `Clc1ccc2c(c1)N(c1ncnc3ccc(-c4cnc5[nH]ncc5c4)cc13)CC2`, the growth was 25% in assay [1]; 19.3% in [2]; -16.8% (active) in assay [3]; 42.8% in assay [4]; 39.8% in assay [5]; 23.8% in [6]. Moreover, the growth is 46.5% in [7]; 8.23% (active) in assay [8]; 18.4% in assay [9]; 44.1% in [10]; 48.3% in [11]; 16.8% in assay [12]. Also, the growth is 19.5% in assay [13]; 4.18% (active) in assay [14]; 13.9% in assay [15]; 13% in [16]; 11% in [17]; -45.2% (active) in assay [20]. The figures for the growth in assay [18] and in assay [19] were 31.9% and 3.68% (active), respectively.
For the molecule `O=C1CNC(c2ccccc2)C(c2ccccc2)N1` (configuration not stated), the growth was 104% in [1]; 85.2% in assay [2]; 75.8% in assay [3]; 100% in assay [4]; 97.5% in assay [5]; 81.6% in assay [6]. Besides, the growth in assay [7] was 104%; in [8], 96.6%; in [9], 92.1%; in assay [10] it was 171%; in assay [11] it was 94.7%; in assay [12], 102%. The growth in assay [13] is 99.8%; in [14], 109%; in assay [15] it was 103%; in assay [16], 98.5%; in assay [17], 81.2%; in assay [20] it was 74.7%. In addition, the growth in [18] is 69.9%; in [19], 104%.
With `CC(=O)N(N=Nc1ccccc1)c1cccc2ccccc12`, the growth in assay [1] is 17.1%; in [2] it was 35.2%; in [3], 129%; in assay [4], 106%; in [5], 81.7%; in [6], 68.1%. Besides, the growth in [7] is 84.3%; in [8], 75.3%; in assay [9], 76.5%; in [10], 100%; in [11] it was 20.1%; in assay [12] it was 101%. Besides, the growth is 85.7% in assay [13]; 61.2% in assay [14]; 96.8% in assay [15]; 8.59% (active) in [16]; 31.8% in assay [17]; 79.8% in assay [18]. Further, in assay [19], the growth was 76.8%.
